This is one part of the list. Values without a mark were called inactive. Activity calls are given as the source filed them.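 Rule for the calls: active = inhibition above the hit threshold that was computed for the earlier primary screen (cut at about 30% in these data); inactive = the rest.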
Each compound was assayed against Sphingosine 1-phosphate receptor 3 (Homo sapiens) (UniProt Q99500) (assay: S1P3 receptor antagonists, retest, confirmation, cell-based (AID 1429;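 note: 0% = S1P-stimulated wells and 100% = unstimulated DMSO-only wells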)). Settings: CHO S1P3 NFAT-BLA reporter, FRET, antagonist mode; at 4.98 µM; stronger effect = higher value.
Chain of Sphingosine 1-phosphate receptor 3 (Homo sapiens) (Q99500 whole entry, looked up): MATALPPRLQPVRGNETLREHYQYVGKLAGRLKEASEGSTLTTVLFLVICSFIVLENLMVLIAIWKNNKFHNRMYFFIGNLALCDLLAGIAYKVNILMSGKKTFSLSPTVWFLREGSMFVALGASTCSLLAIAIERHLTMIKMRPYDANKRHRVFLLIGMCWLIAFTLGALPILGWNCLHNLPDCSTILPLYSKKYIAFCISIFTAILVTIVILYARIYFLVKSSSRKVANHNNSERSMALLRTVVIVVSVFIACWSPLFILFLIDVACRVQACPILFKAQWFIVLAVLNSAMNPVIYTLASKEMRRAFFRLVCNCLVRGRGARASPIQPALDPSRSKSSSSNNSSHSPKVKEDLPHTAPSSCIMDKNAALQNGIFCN
CC[C@H]1CN2CCc3cc(OC)c(OC)cc3[C@@H]2C[C@@H]1C[C@H]1NCCc2cc(OC)c(OC)cc21 was tested, and the inhibition was 109% (active).
For CSc1ccc(CN(C)CC(=O)NCc2ccc(F)cc2)cc1, the inhibition was -9.96%.
Work on O=C(N/N=C/c1coc2ccccc2c1=O)c1cc2ccccc2o1 yielded an inhibition of -18.6%.
Cc1ccc(NC(=O)CN(C)CC(=O)Nc2cccc(F)c2)cc1[N+](=O)[O-] showed an inhibition of 12.6%.
With CC(=O)c1c(C)[nH]c(C(=O)COC(=O)c2cccc(S(=O)(=O)N(C)c3ccccc3)c2)c1C the inhibition was 10.9%.
S=C(NCCc1ccccc1)NCC1CCCO1 (stereo not given) gave an inhibition of -4.63%.
Nc1c(C(=O)c2cccs2)sc2nsc(SCCN3CCCCC3)c12 gave an inhibition of 18.8%.
In the case of CCN1/C(=C\c2ccc3ccccc3[n+]2CC)Sc2cc(C)ccc21, the inhibition is reported as 10.8%.
With CC(C)Oc1ccccc1C(=O)NC(CO)C(=O)O (stereo not given) the inhibition was -23.6%.
In the case of CCOC(=O)C1=C(C)N=C2c3ccccc3C(=O)C2C1c1ccc(Br)cc1 (stereo not given), the inhibition is reported as 77.8% (active).
